From PubChem BioAssay
Rab9 promoter act: activators of Rab9 promoter | hit rate 2.8% among 320,000 | Potency, µM (titrated, usually from 9.22 µM), without a hit: top-dose activation, negative = inhibition, hits mostly activators | Huh7 Rab9 promoter-luciferase reporter, luminescence, 24 h; further: % of control where 0% means no effect; nearly all actives have a fitted effect of over 60% in size
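Stable Rab9-luc Huh7, 1500 cells/well, 2 h settle; cmpd in DMSO, 24 h, 37 °C/5% CO2; luciferase reagent 10 min RT; luminescence.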
ELG1 genotox: inducers of genotoxicity in HEK293T ELG1-luciferase cells | hit rate 1.3% among 330,000 | Potency, µM (doses to about 46 µM), inactives show at the highest dose activity change, positive = activation, usual class: activators | HEK293T ELG1-luciferase reporter, luminescence, 16 h; further: % of control where 0% means no effect; nearly all actives have a fitted effect of over 60% in size
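Quantitative HTS format in 1536-well plates. HEK293T ELG1-luciferase reporter cells receive test compound and are incubated 16 hr at 37 °C, 5% CO2; ONE-Glo added, 30 min room temperature, then luminescence read.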
SMN2 splice up: enhancers of SMN2 splice variant expression | HEK293 SMN2-luciferase splicing reporter, luminescence, 30-36 h | Potency, µM (doses to about 46.1 µM), for inactives: top-dose activity change, positive = activation, actives largely listed as activators | hit rate 2.8% among 210,000; further: % of control where 0% means no effect; nearly all actives have a fitted effect of over 55% in size
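qHTS luciferase splicing reporter: luminescence rises when SMN2 exon 7 is included in transfected HEK293 cells. Compound exposure lasted 30-36 h at 37C, with 4.5 mM final sodium butyrate as control, followed by a ONE-Glo read.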
KinaseGlo FLuc: counter-screen: inhibitors of Kinase-Glo firefly luciferase. Q27757. hit rate 0.28% among 200,000. Potency, µM (titrated, usually from 38.3 µM), for inactives: at the highest dose activity change, negative = inhibition, usual class: inhibitors. Kinase-Glo luciferase, ATP luminescence, 8 min. AID 1379; further: on the % scale 0 is the no-effect control and ±100 the full control effect; nearly all actives have a fitted effect of over 60% in size
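Luminescence was the read-out, taken after 8-minute incubation at ambient temperature. Luciferase turned over luciferin with 10 uM ATP in imidazole pH 7.2 buffer containing KCl, MgCl2, Tween 20 and BSA.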
NPC1 promoter act: activators of NPC1 promoter | Huh7 NPC1 promoter luciferase reporter, 24 h | Potency, µM (doses to about 9.22 µM), for the others: at the top dose activation, actives largely listed as activators | hit rate 2.4% among 320,000 | AID 485313; further: % of control where 0% means no effect; nearly all actives have a fitted effect of over 60% in size
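In 1536-well qHTS, Huh7 cells harboring an NPC1 promoter–luciferase construct received compound for 24 h; activation was quantified by luminescence following luciferase reagent addition.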
FLuc counter: counter-screen for miR-21 project: firefly luciferase inhibitors or activators; Potency, µM (top dose mostly 57.5 µM), without a hit: at the top dose activity change, negative = inhibition, usual class: inhibitors; purified FLuc, Km substrates, luminescence inhibition; hit rate 6.9% among 360,000; P08659;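 further: plate controls were vehicle for no effect and reference inhibitor for full effect; nearly all actives have a fitted effect of over 55% in size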
Target sequence (P08659 whole entry, looked up): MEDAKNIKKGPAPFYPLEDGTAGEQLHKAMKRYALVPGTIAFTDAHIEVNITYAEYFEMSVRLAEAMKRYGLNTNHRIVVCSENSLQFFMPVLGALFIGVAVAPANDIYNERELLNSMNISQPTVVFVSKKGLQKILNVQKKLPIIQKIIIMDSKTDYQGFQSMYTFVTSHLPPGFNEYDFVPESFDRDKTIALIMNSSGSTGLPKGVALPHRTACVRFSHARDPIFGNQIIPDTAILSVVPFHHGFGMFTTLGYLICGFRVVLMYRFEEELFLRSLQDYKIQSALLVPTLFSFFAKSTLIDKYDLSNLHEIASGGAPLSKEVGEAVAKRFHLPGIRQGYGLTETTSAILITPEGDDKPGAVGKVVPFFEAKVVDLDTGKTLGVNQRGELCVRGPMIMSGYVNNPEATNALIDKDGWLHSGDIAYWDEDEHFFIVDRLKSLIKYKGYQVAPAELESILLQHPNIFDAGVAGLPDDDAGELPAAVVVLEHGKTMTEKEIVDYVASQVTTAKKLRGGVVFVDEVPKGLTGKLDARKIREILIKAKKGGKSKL
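Biochemical qHTS of compounds, final roughly 60 µM downward over six points, against 10 nM purified firefly luciferase using Km concentrations of substrates (10 uM D-luciferin, 10 uM ATP) in Tris acetate pH 7.5 buffer; luminescence output.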
* = called active by the depositor; u = inconclusive; x = no result given; [ ] = dose if it differs, or a comment. An excerpt weighted towards active compounds, which were near 7.3% of everything screened. The call rests on the fitted dose curve; in most records, active means well fitted curve in the direction sought with a large enough effect; inconclusive means small, poorly fitted or top-dose-only effect, or another doubt; inactive means no such curve, though single readings can be large; an effect the other way counts as inactive or inconclusive. Potency means the concentration at half of the fitted maximal effect.

SMILES | Rab9 promoter act | ELG1 genotox | SMN2 splice up | KinaseGlo FLuc | NPC1 promoter act | FLuc counter
COc1ccc(N2CCN(C(=O)c3cccc(NC4=NC5CS(=O)(=O)CC5S4)c3)CC2)cc1 (centres undefined) | -5% | -1% | x | x | 3% | 3%
CCOc1ccc2nc(NC(=O)CN3C(=O)NC4(CCCC4)C3=O)sc2c1 | 25% | u | x | x | 11% | 6.7µM*
Cn1ncc(C(=O)N2CCN(c3ccc(F)cc3)CC2)c1C1CCN(C(=O)OC(C)(C)C)CC1 | x | x | x | x | x | 0%
CN(C)S(=O)(=O)c1cccc(NC(=O)COC(=O)/C=C/c2ccco2)c1 | 2% | 1% | 2% | -1% | -8% | u
COc1cc(/C=C2\CCC/C(=C\c3ccc(O)c(OC)c3)C2=O)ccc1O | -13% | -11% | x | x | -4% | 19µM*
CCCCOC(=O)CSc1nnc(-c2ccccc2)o1 | x | x | x | x | x | -16%
COc1ccc(-c2cn3cc(C(F)(F)F)cc(Cl)c3n2)cc1 | 2.2µM* | 5.8µM* | 2.8µM* | -3% | u | 3µM*
COC(=O)Cn1c(O)c(N=NC(=O)c2ccc3c(c2)OCO3)c2ccccc21 | 30% | 9% | x | -13% | u | 0.95µM*
COc1cc(NC(=O)c2ccnc(N)c2)cc(C(=O)Nc2cccc(C(F)(F)F)c2)c1 | -3% | 0% | x | x | -8% | 19µM*
CNC(=O)C1CCC(Cn2c(=O)c3sccc3n(CC(=O)N3CCCC3)c2=O)CC1 (centres undefined) | x | x | x | x | x | -2%
CC(=O)Nc1ccc(N(C(=O)Cn2nnc3ccccc32)C(C(=O)NCc2ccccc2)c2ccc(C)cc2)cc1 (centres undefined) | x | x | 9% | x | x | -7%
COc1ccc(C(=O)Nc2ccc3c(c2)nc(CCNC(C)=O)n3C)cc1 | u | 18µM* | u | 0% | 2.8µM* | 12µM*
CCN1CCN(C(=O)/C=C/c2ccc3c(c2)OCO3)CC1 | 1% | 4% | x | -2% | 2% | -14%
CC(Oc1ccccc1F)C(=O)Nc1ccc(-c2nc3ccccc3s2)cc1 (centres undefined) | x | x | x | x | x | -7%
COc1ccc(-c2nc3scc(CCNS(=O)(=O)c4ccc5c(c4)OCCO5)n3n2)cc1 | x | x | x | x | x | -18%
Cc1ccc(CNC(=O)c2cccn2-c2nnc(N3CCCCC3)s2)cc1 | x | x | x | x | x | -2%
Cc1cccc(N/N=C/c2ccc(C)s2)c1 | u | u | x | x | u | 12µM*
NC(=O)N/N=C/c1ccc(N2CCOCC2)s1 | 2% | 8% | 10% | -4% | 0% | u
CSc1nsc(SC)c1C(=O)NC(=O)Nc1cccnc1 | 0% | 1% | x | x | -3% | -1%
COc1ccc(Cl)cc1Nc1ncnc2c1nc1n2CCCC1 | x | x | x | x | x | -13%
COc1ccc(CNC(=O)CN(c2ccccc2OC)S(=O)(=O)c2ccc(C)cc2)cc1 | x | x | x | x | x | 0%
COCCn1c(C)cc(C(=O)COC(=O)C2CC(=O)N(CCc3ccc(OC)c(OC)c3)C2)c1C (centres undefined) | 19% | 8% | x | x | 18% | 11µM*
COC(=O)c1ccc(NC(=O)Nc2ccc3c(c2)OCO3)cc1 | u | u | x | x | u | 6.7µM*
CN(C)CCNc1ccccn1 | x | x | -8%[9.22 µM] | -2%[7.66 µM] | x | x
Cc1ccc2oc(-c3ccco3)cc(=O)c2c1 | 2.8µM* | 21µM* | u | -6% | u | 9.5µM*
SMILES | Rab9 promoter act | ELG1 genotox | SMN2 splice up | KinaseGlo FLuc | NPC1 promoter act | FLuc counter
COc1cc(NC(=O)CN(C)S(=O)(=O)c2ccc3[nH]c4c(c3c2)CCCC4)cc(OC)c1OC | x | x | x | x | x | -12%
COc1ccccc1OCCSc1nc2ccccc2n1CC(N)=O | 5% | 3% | x | x | -3% | 15µM*
COc1ccc(CNC(=O)Cn2ccc3cc(S(=O)(=O)N4CCCCC4)ccc32)cc1OC | x | x | x | x | x | 3%
CCc1nn(CC(=O)N2CCN(c3cccc(C)c3C)CC2)c(=O)c2cc3sccc3n12 | x | x | 0% | x | x | -3%
Cc1nc(-c2ccc(Cl)cc2)sc1CCNC(=O)C(=O)Nc1ccc2c(c1)OCCO2 | x | x | x | x | x | -3%
CC(C)NC(=O)CSc1nc2ccccc2c(=O)n1Cc1ccc(C(=O)NC(C)C)cc1 | x | x | x | x | x | -1%
COc1ccccc1C(=O)Nc1ccc(C(=O)c2ccccc2)cc1 | u | 4% | -5% | -1% | -5% | 13µM*
CNc1ncnc2sc(-c3ccccc3)cc12 | 4% | 12% | x | x | 2% | u
COc1ccc(CCN2C(=O)CN(C3CCC(C)CC3)C(=O)C2c2ccc(OC(C)C)c(OC)c2)cc1OC (centres undefined) | x | x | x | x | x | 1%
O=c1c(-c2cnn(-c3ccccc3)c2)coc2cc(O)ccc12 | 1.8µM* | u | x | x | 2.8µM* | 5.4µM*
Cc1cc(C)nc(S/C=C/C(=O)c2ccc(F)cc2)n1 | -19% | 16% | x | x | -6% | 1.9µM*
CCOc1ccc(CCNC(=O)c2ccc3c(c2)c(C)c(C)n3Cc2ccccc2)cc1OCC | x | x | x | x | x | -11%
CCn1c(C)nc2cc(C(=O)NNC(=S)Nc3ccccc3)ccc21 | 0.79µM* | 10µM* | 9% | 1% | 0.45µM* | 12µM*
CCOC(=O)COc1ccsc1C(=O)OC | 3% | 0% | 0% | -2% | 2% | 0%
O=C(CC(SCCO)c1ccc2c(c1)OCO2)c1ccco1 (centres undefined) | u | u | -5% | -8% | u | 4.8µM*
O=C(Nc1sc2c(c1C(=O)N1CCOCC1)CCCCC2)c1cccnc1 | -5% | 3% | -9% | -1% | -2% | 4%
CCOC(=O)c1c(C)[nH]c(C2=NNC(=Nc3ccccc3)SC2)c1C | 2.5µM* | -6% | x | x | u | 12µM*
COc1ccc(-c2cc3ccc(OCC(C)=O)cc3oc2=O)cc1 | 1µM* | u | x | x | 1.3µM* | 1.9µM*
CS(=O)(=O)N1CCN(c2ccc(NC(=O)c3cccnc3Cl)cc2)CC1 | u | 7% | 20% | -7% | 3% | -9%
COc1ccc(C(=O)Nc2cc3c4c(c2)C(C)C(=O)N4CCC3)cc1OC (centres undefined) | 2% | u | x | x | -4% | 2%
O=C(CCCOc1ccc(Cl)cc1)Nc1cccc(C(=O)O)c1 | 3% | 5% | x | 4% | -1% | 17µM*
COc1ccc(-c2nc3ccccc3c(=O)[nH]2)cc1 | 0.71µM* | 9.2µM* | x | x | 1.4µM* | 3.4µM*
CN=C1S/C(=C\c2ccc(OCC(=O)OC)c(OC)c2)C(=O)N1C | -6% | 2% | x | x | 15% | 17µM*
CCC(C(=O)Nc1ccc(C(C)=O)cc1)n1c(C)c2cnn(-c3ccccc3)c(=O)c2c1C (centres undefined) | x | x | 15% | x | x | -3%
CCc1nnc(SCC(=O)Nc2cc(Cl)c(OC)cc2OC)c2cc3oc(C)cc3n12 | x | x | x | x | x | 0%
Oc1ccccc1/C=N/Nc1cccc2cccnc12 | 13% | u | u | -17% | u | 1.5µM*
Cc1cn(-c2ccc(Br)cc2)[nH]c1=O | 18% | 18µM* | 21% | 0% | 27% | u
CCCn1c(=S)[nH]c2ccccc2c1=O | -10% | -2% | 2% | -2% | -9% | 13µM*
Cc1ccccc1CSc1nc2cccnc2n1Cc1ccc(C(=O)NC2CC2)cc1 | x | x | x | x | x | 6µM*
